The source of these data is PubChem BioAssay (NCATS).

Several values for one entry are separate records, joined by “and”; a condition that tells them apart may be missing. Identical values can stand only once. Records with an inconclusive call do not appear. More than one record can exist for a structure, and the calls need not agree. Unmarked numbers belong to inactive results. Activity calls are given as the source filed them. Calls come from the whole dose curve; as a rule, active = well fitted activation curve with a large enough effect; inconclusive = small, poorly fitted or top-dose-only effect; inactive = no such curve, though single readings can be large or run the other way.
Potency is the fitted concentration of half-maximal effect.

Sequence of Cellular tumor antigen p53 (Homo sapiens) (P04637 whole entry, looked up): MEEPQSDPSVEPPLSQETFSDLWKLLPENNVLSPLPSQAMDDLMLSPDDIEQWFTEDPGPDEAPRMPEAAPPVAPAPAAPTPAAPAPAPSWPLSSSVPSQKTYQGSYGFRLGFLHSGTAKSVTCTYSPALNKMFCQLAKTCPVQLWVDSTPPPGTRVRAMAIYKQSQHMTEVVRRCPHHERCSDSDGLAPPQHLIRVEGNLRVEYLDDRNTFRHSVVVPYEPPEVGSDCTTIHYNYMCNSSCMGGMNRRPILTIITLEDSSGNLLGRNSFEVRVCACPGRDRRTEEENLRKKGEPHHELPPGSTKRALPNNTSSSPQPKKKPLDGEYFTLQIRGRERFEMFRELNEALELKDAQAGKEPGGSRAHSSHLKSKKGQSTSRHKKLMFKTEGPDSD

The target of this assay is Cellular tumor antigen p53 (Homo sapiens) (UniProt P04637). Kind of assay: Primary qHTS for small molecule compounds that upregulate eGFP-tagged delta133p53alpha (in N-terminal) cells. (AID 2060322).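 For activation: cells pre-induced with doxycycline then dosed without doxycycline; series mostly up to about 56 µM; 0% = DMSO vehicle and 100% = reference activator.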 Note: nearly all actives have a fitted effect of over 75% in size. To be noted: NCI-H358 eGFP-delta133p53alpha fluorescence, 24 h; activation: stronger effect = higher value. From the text:
Assay Development and Screening Technology
National Center for Advancing Translational Sciences (NCATS),
National Institute of Health (NIH), Rockville, Maryland
Cellular senescence (CS) is one of the hallmarks of aging and age-related diseases. Senescent cells are characterized by an irreversible growth arrest, an increase in senescence-associated beta-galactosidase (SA-beta-gal) activity and p16INK4a expression, an activation of the DNA damage response pathways, and the emergence of a senescence-associated secretory phenotype (SASP).
Delta133p53alpha, a human/primate-specific p53 protein isoform, delays or inhibits the induction of CS and SASP in various types of human cells, including progeria-derived fibroblasts, primary normal astrocytes, and CD8+ T lymphocytes. Induction of delta133p53alpha with small molecule compounds may provide therapeutic opportunities for inhibition of senescence/SASP-associated pathologies in progeria syndromes, astrocyte-mediated neuroprotection in neurodegenerative diseases, and possibly prevention and treatment of a wider range of senescence- and aging-associated diseases.
Here we report the development and validation of a cell-based quantitative high throughput screening (qHTS) assay in 1,536-well format. This qHTS assay uses the NCI-H358 cell line with doxycycline-inducible expression of enhanced green fluorescent protein (eGFP)-tagged delta133p53alpha, which allows efficient and highly quantitative measurement of the protein levels.
PROTOCOL TABLE (as described by Inglese J, Shamu CE and Guy RK. 2007)
SEQUENCE No. (e.g., 1, 2, 3, etc.); […] (e.g., Cells, Incubation, Reagent, etc.); VALUE; DESCRIPTION.
1; Cells; 4uL; 800 doxycycline treated cells / well in doxycycline-free media, 1536-well black, clear-bottom low base Aurora microplates.
2; Compounds; 23 nL; Kalypsis pin tool (Wako) equipped with 1536-well pin heads, 5-azacytidine positive control.
3; Incubation; 24 hr; 37C, 5% CO2; 95% relative humidity.
4; Aspiration; 1x; BioTek EL406 washer dispenser (Agilent).
5; Fixing; 3.5% paraformaldehyde, BioTek EL406 washer dispenser (Agilent).
6; Washing; 1x PBS; BioTek EL406 washer dispenser (Agilent).
7; Nuclei staining; 1:1000 dilution of Hoechst 33342 (Thermofisher), BioTek EL406 washer dispenser (Agilent).
8; Incubation; 20 min; in the dark at room temperature.
9; Washing; 2x, 1x PBS (ThermoFisher), BioTek EL406 washer dispenser (Agilent).
10; Reagent; 10 uL; 1x PBS per well, sealed with clear adhesive tape.
NOTES (numbers refer to sequence numbers above).
1. NCI-H358 cells expressing eGFP-tagged delta133p53alpha were grown in T75 culture flasks and treated with doxycycline for 24h, at 10 ng/ml for eGFP-D133p53a cells (N-terminal cell) and 100 ng/ml for D133p53a-eGFP cells (C-terminal cells). Cells were trypsinized, counted using a Counted 3 Automated Cell Counter (Thermo Fisher), and diluted to a concentration of 200,000 cells/ml. A Multidrop Combi Reagent Dispenser (ThermoFisher) was used to dispense 800 cells/well in […] of doxycycline-free media, into 1536-well black/clear bottom low base plates (AuroraMicroplates).
2. After plating cells, 23 nl of compound library, DMSO vehicle control or positive control (5-azacytidine) were transferred by Pin Tool (Wako). The plate map layout was the same for each plate: (column 1) non-doxycycline treated cells + DMSO vehicle control; (column 2) doxycycline treated cells + DMSO vehicle control baseline; (column 3) doxycycline treated cells + positive control 57.5 uM final concentration 5-azacytidine; (column 4) doxycycline treated cells + serial dilution of 5-azacytidine, 16-point 1:2 titration spanning 1.8 nM to […] final concentration; (columns 5-48) doxycycline treated cells + titration of library compounds.
3. Cells were incubated at 37 °C, 5 % CO2, 95% RH with breathable metal lid for 24h.
4-10. […] After two washes, 10 ul of 1X PBS (Thermo Fisher) was dispensed to each well. Clear adhesive plate seals (VWR) were applied and plates stored at 4 °C.
11. […]
As to `Cc1ccc(NC(=O)C2(c3ccc4c(c3)OC(F)(F)O4)CC2)nc1-c1cccc(C(=O)O)c1`, the activation was -10.5% and the Potency was 0.153 µM (active).

Turning to `Nc1nc(O)c(C2=C3C(=Nc4ccccc43)C(=O)NCC2)[nH]1`, the activation is -1.79%. As for `CNC(=O)c1ccccc1Nc1nc(Nc2ccc(N3CCOCC3)cc2OC)ncc1Cl`, the Potency is 3.06 µM (active) and 21.3 µM (active). For `NS(=O)(=O)c1ccc(Cl)c(S(N)(=O)=O)c1`, the activation was -10%. As to `NC(=O)CC[C@@H](N)C(=O)O`, the activation was 1.69%.

Consider `CC(C)CC1NC(=O)C2CC3(O)c4ccccc4NC3N2C1=O` (stereo not given), for which the activation was -9.92%. Take `CC(N)C(=O)OC(C)(C)Cc1ccc(Cl)cc1` (stereo not given): the activation was 19.8% and -28.1%. On to `CCOC(=O)[C@H](CCc1ccccc1)N[C@@H](C)C(=O)N1[C@@H](C(=O)O)C[C@H]2CCC[C@@H]21`, for which the activation is 0.313%. Turning to `O=C(O)P(=O)(O)O`, the activation was -13%. Consider `C[C@@H](O)[C@H]1C(=O)N2C(C(=O)O)=C([C@H]3CCCO3)S[C@H]12`, for which the activation was -8.47%. On the same count and under the same terms, in the case of `FC(F)(F)c1cc(C(F)(F)F)c2ccc3nc(-c4nnco4)cn3c2n1` it was 5.73%. On the same count and under the same terms, in the case of `O=C(O)c1ccc(Nc2ncc3c(n2)-c2ccc(Cl)cc2C(c2c(F)cccc2F)=NC3)cc1` it was 139% and 6.25%. Regarding `NCCNc1cccc2ccccc12`, the activation is 24.3%. The same measure, in the same setting: in the case of `COc1ccccc1-c1ccc(-c2cn(C(=O)N3CCCCC3Cc3ccccc3)nn2)cc1` (stereo not given) it was -5%; in that of `CC(C)(O)C1CCC2(C)C3C(O)C4C(C13)C42CO` (stereo not given), 3.57%.

For `CC(C)Oc1ccc(-c2cnc3c(-c4ccnc5ccccc45)cnn3c2)cc1`, the activation was -6.21%. With `COc1ccc(CC2C(=O)NC(C)C(=O)N(C)C3Cc4ccc(cc4)Oc4cc(ccc4OC4OC(CO)C(O)C(O)C4O)CC(C(=O)NC(C)C(=O)NC(C)C(=O)N2C)N(C)C3=O)cc1` (stereo not given), the Potency was 5.09 µM (active). For the molecule `CCNC(=O)[C@@H]1CCCN1C(=O)[C@H](CCCN=C(N)N)NC(=O)[C@H](CC(C)C)NC(=O)[C@@H](C)NC(=O)[C@H](Cc1ccc(O)cc1)NC(=O)[C@H](CO)NC(=O)[C@H](Cc1c[nH]c2ccccc12)NC(=O)[C@H](Cc1cnc[nH]1)NC(=O)[C@@H]1CCC(=O)N1`, the activation is -6.33%. Turning to `COc1cccc2c1C(=O)c1c(O)c3c(c(O)c1C2=O)C[C@@](O)(C(=O)CO)C[C@@H]3O[C@H]1C[C@H](N)[C@H](O[C@@H]2CCCCO2)[C@H](C)O1`, the Potency is 15.5 µM (active). For `CC1(C)CC2C(C1)C1(C)CCC13OC3(CO)C2O` (stereo not given), the activation was -14.3%. Consider `C=C(C(=O)OC)C1C(O)CC2(C)C(O)CCC(=O)C2C1O` (stereo not given), for which the activation is -15.3%. For `Cc1cc(Nc2nc(N[C@@H](C)c3ncc(F)cn3)ncc2Cl)n[nH]1`, the Potency is 21.7 µM (active); the activation was -0.181% and 24.8%.

Regarding `CC(=O)N1CCN(c2ccc(OC[C@H]3CO[C@](Cn4ccnc4)(c4ccc(Cl)cc4Cl)O3)cc2)CC1`, the activation is -11.5% and -0.0769%.

Consider `NC(N)=NCCC[C@H](NC(=O)c1sccc1NS(=O)(=O)c1cccc2nsnc12)C(=O)O`, for which the activation was -11.5%. As to `C=CC(=O)Nc1cc2c(Nc3ccc(F)c(Cl)c3)ncnc2cc1OCCCN1CCOCC1`, the Potency is 4.9 µM (active).

Take `O=S(=O)(O)c1ccc2cc(N=Nc3cc(S(=O)(=O)O)c4cccnc4c3O)ccc2c1`: the activation is -29.8% and -2.86%. For `C[C@@H]1C[C@H]2O[C@@H]2/C=C\C=C\C(=O)Cc2c(Cl)c(O)cc(O)c2C(=O)O1`, the Potency is 4.53 µM (active).

In the case of `Clc1cccc(-n2nnnc2NCc2ccccc2Oc2ccccn2)c1Cl`, the activation was -7.52% and 10.5%. In the case of `CC(=O)N[C@H]1[C@H](O[C@H]2CC[C@@]3(C)C(CC[C@]4(C)C3CC=C3[C@@H]5CC(C)(C)CC[C@]5(C(=O)OC5OCC(O)C(O)C5O)CC[C@]34C)C2(C)C)O[C@H](COC2OC(C)C(O)C(OC3OC(C)C(O)C(O)C3O)C2O)[C@@H](O)[C@@H]1O` (stereo not given in full), the activation is -26%.

As for `CC(C)=CCC/C(C)=C/CC/C(C)=C/C(=O)OCC(=O)[C@@]1(O)CC[C@H]2[C@@H]3CCC4=CC(=O)C=C[C@]4(C)[C@H]3[C@@H](O)C[C@@]21C`, the activation is -21.8%. With `C=C1CCC2C(C)(C(=O)O)CCCC2(C)C1CC/C(C)=C\CO` (stereo not given), the activation was 15.2%. On the same count and under the same terms, under `CC1CCCCCCCc2cc(O)cc(O)c2C(=O)O1` (stereo not given) stands -3.57%. `CCc1cccc2c(CCO)c[nH]c12`: the activation is -27.7%. Same read-out and setting: in the case of `O=[N+]([O-])c1ccc(Oc2ccc3c(c2)CCC(c2ccccc2)O3)nc1` (stereo not given) it was 2.33%. Same read-out and setting: in the case of `CCCN[C@H]1CCc2nc(N)sc2C1` it was 9.21% and 7.7%; in that of `O=C([C@@H](Cc1cccc(C(F)(F)F)c1)NS(=O)(=O)c1cc(F)c2c(c1)CCNC2)N1CCCC1`, -6.33%; in that of `CC(C)C[C@H](NC(=O)CNC(=O)[C@H](Cc1ccc(O)cc1)NC(=O)[C@H](CO)NC(=O)[C@H](Cc1c[nH]c2ccccc12)NC(=O)[C@H](Cc1cnc[nH]1)NC(=O)[C@@H]1CCC(=O)N1)C(=O)N[C@@H](CCCN=C(N)N)C(=O)N1CCC[C@H]1C(=O)NCC(N)=O` (stereo in doubt), -1.69%. `CCCCCCC/C=C\CCCCCCCCC(=O)O`: the activation was -38.4%.
